Most compounds without a hit are left out; they make up all but 4.2% or so of the library.
tim10-1 inh = growth inhibitors of tim10-1 mutant yeast; inhibition, % at 20 µM; actives 2.2% (n = 330,000); AID 463190; S. cerevisiae tim10-1 ts strain growth, BacTiter-Glo, 24 h;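 active means inhibition of at least 40%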;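 further: mutant grown at 25 °C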
TIM10 inh = inhibits growth of TIM10 yeast strain. AID 463195. S. cerevisiae TIM10 strain growth, BacTiter-Glo luminescence, 24 h. inhibition, % at 10 µM. actives 1.4% (n = 330,000);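 active means inhibition of 40% or more at the single tested concentration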;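 further: wild-type TIM10 isogenic control strain grown at permissive 25 °C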
NLRP3 yeast inh = NALP3 inhibition in yeast | Yeast reconstituted NLRP3/ASC/caspase-1, beta-gal luminescence, 24 h | inhibition, % at 10 µM | actives 0.39% (n = 330,000) | AID 2825;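 active means inhibition of 50% or more; inactive means inhibition below 50%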
NALP1 inh = inhibitors of NALP1 inflammasome in yeast; S. cerevisiae NALP1/ASC/caspase-1 growth, X-gal OD620, 72 h; inhibition, % at 10 µM; actives 0.61% (n = 280,000); AID 2071; in the data active means inhibition mostly above about 24%, no sharp cut-off; inactive means mostly below about 32%
tim23-1 inh = inhibits growth of tim23-1 mutant yeast. S. cerevisiae tim23-1 growth, BacTiter-Glo luminescence, 24 h. inhibition, % at 20 µM. actives 1.3% (n = 330,000);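 active means growth inhibition of the mutant yeast at or above 50%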;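 further: temperature-sensitive mutant grown at 25 °C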
V-ATPase pHluor = regulators of yeast V-ATPase proton transport. S. cerevisiae, pHLuorin cytosolic pH fluorescence. response, % at 10 µM. actives 0.37% (n = 350,000); in the data active means response mostly above about 7.3%, no sharp cut-off; inactive means mostly below about 5.4%; further: actives read high
tim10-1 conf = tim10-1 yeast growth inhibition, confirmed | shares compounds with tim10-1 inh | S. cerevisiae tim10-1 ts strain growth, BacTiter-Glo, 24 h | inhibition, % at 20 µM | actives 56% (n = 7,400) | AID 463213;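 active means inhibition of yeast growth at or above a set limit in either of two repeat tests at 20 µM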;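 further: tim10-1 mutant grown at permissive 25 °C to find synthetic lethal compounds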
Each line names hits and unclear results; the compound was inactive in the other large screens (follow-up assays come after a bar, where shown).

O=C(COc1ccc(Cl)cc1)NCc1nnc(SCC(=O)NC2CCCC2)o1	none
CCCCNC(=O)Oc1cc(CCl)on1	none (no result: V-ATPase pHluor)
CCCc1nn(C)c2c1C(c1cccnc1)C(C#N)=C(N)O2 (centres undefined)	tim10-1 inh 41.1 (no result: NALP1 inh) | tim10-1 conf inactive
Cc1cc(/C=C(\C#N)C(=O)NCc2ccco2)c(C)n1C1CCCC1	tim10-1 inh 46 | tim10-1 conf inactive
Cn1c(/C=C/c2ccc(Br)cc2)c([N+](=O)[O-])c(=O)n(C)c1=O	tim10-1 inh 42 | tim10-1 conf inactive
Cc1ccc(CNCc2cc3c(C(C)(C)C)nn(-c4ccccc4)c3[nH]c2=O)cc1	tim10-1 inh 50 | tim10-1 conf 39
O=[N+]([O-])c1ccc(S(=O)(=O)Nc2ccc(-c3ccccc3)cc2)cc1	none (no result: tim10-1 inh, TIM10 inh, NLRP3 yeast inh, NALP1 inh, tim23-1 inh)
CC(=O)OCCc1c2ccccc2c(CCCN(C)C)c2ccccc12	tim10-1 inh 40 (no result: NALP1 inh) | tim10-1 conf inactive
O=C(c1cc2ccccc2oc1=O)N(Cc1ccco1)Cc1cccs1	none
CSc1ccc(/C=C/C(=O)c2c(O)cc(C)oc2=O)cc1	tim10-1 inh 47 | tim10-1 conf 38
CCCc1ccc(-c2cc(NC(=O)CSc3nnc(N)s3)n(-c3ccccc3)n2)cc1	tim10-1 inh 43 | tim10-1 conf inactive
CCOc1ccc(CCNC(=O)c2cc(-c3ccccc3)c(N3CCOCC3)s2)cc1OCC	none
Cc1nc([N+](=O)[O-])c(SCC(N)=O)n1Cc1ccccc1	none
CCCC1(c2ccccc2)NC(=O)N(CC(=O)NCC2COc3ccccc3O2)C1=O (centres undefined)	none (no result: NALP1 inh)
CCOc1ccc(C(C)(C)C)cc1S(=O)(=O)Nc1ccncc1	none
Cc1nc(-c2ccccc2)cc(-c2ccccc2)n1	none (no result: NALP1 inh)
Cn1ccsc1=NC(=O)c1ccc(S(C)(=O)=O)c([N+](=O)[O-])c1	tim10-1 inh 40.1 | tim10-1 conf 27.8
Cc1nn2c(-c3ccccc3)nnc2c2ccccc12	none
O=C(c1ccc(Cl)c(Cl)c1)N1CCN(c2ccccn2)CC1	none
CC(=O)/C=C\c1ccccc1OC(=O)c1cc2ccccc2oc1=O	none
O=C(c1ccc(S(=O)(=O)Cc2ccccc2Cl)c([N+](=O)[O-])c1)N1CCN(c2ccccn2)CC1	tim10-1 inh 52 | tim10-1 conf 39
O=C1C(Cl)=C(Nc2cccc(O)c2)C(=O)N1Cc1ccccc1	tim10-1 inh 42 | tim10-1 conf 31
COc1ccc(Cl)cc1NC(=O)CN1CCC(n2nnc3cc(C)ccc32)CC1	none | tim10-1 conf inactive
CCCOc1ccc(NC(=O)CC2C(=O)N(CC)C(=S)N2Cc2cccs2)cc1 (centres undefined)	tim10-1 inh 50 | tim10-1 conf 35
C[n+]1ccccc1COc1ccc(C(C)(C)C)cc1	none
O=C(Nc1cccc(C(F)(F)F)c1)C1CCCN(c2ncccn2)C1 (centres undefined)	tim10-1 inh 42 | tim10-1 conf 36
NC(=O)Cn1cc(/C=N/NC(=O)c2ccc(Cn3cc(Cl)cn3)o2)c(-c2ccccc2)n1	none
CCOC(=O)c1c(-c2ccc(-c3ccccc3)cc2)csc1NC(=O)CNCCN(C)C	tim10-1 inh 43.0 | tim10-1 conf inactive
CSc1ncccc1C(=O)Nc1nnc(C2CC2)s1	none
COc1ccc(CN2C(=O)c3c(c(C)n(C)c3C)C2C(=O)NC2CCC(C)CC2)cc1 (centres undefined)	tim10-1 inh 42 | tim10-1 conf inactive
COc1cccc(Oc2cc(Cl)nc(N)n2)c1	none
CCCCOc1ccc(S(=O)(=O)NNC(=O)C2Cc3c(ccc4ccccc34)O2)cc1 (centres undefined)	tim10-1 inh 45 | tim10-1 conf inactive
COc1ccc(OCCCC(=O)ON=C(N)c2ccccc2C)cc1	tim10-1 inh 44 (no result: NALP1 inh) | tim10-1 conf 56
CC(=O)c1ccc(Sc2nnnn2-c2ccccc2)c([N+](=O)[O-])c1	tim10-1 inh 45.6 | tim10-1 conf inactive
COc1ccc(NC(=O)/C(C#N)=C/c2c(C)nn(-c3ccc(F)cc3)c2Cl)cc1Cl	none
OC(COc1ccc2ccccc2c1Br)Cn1cnc(-c2ccccc2)c1 (centres undefined)	tim10-1 inh 43.5 | tim10-1 conf 44.0
COc1ccc(CC(=O)Nc2cccc(SC)c2)cc1OC	none (no result: tim10-1 inh, TIM10 inh, NLRP3 yeast inh, tim23-1 inh)
CCCc1ccc2oc(C(=O)N(C)Cc3nccs3)c(C)c2c1	none
O=S(=O)(Nc1ccc(Cc2ccncc2)cc1)c1ccc(Cl)c(Cl)c1	none
Cc1cc(C)cc(NC(=S)NCc2ccc3[nH]c4c(c3c2)CCCC4)c1	tim10-1 inh 41 | tim10-1 conf inactive
O=C(CN1CCN(S(=O)(=O)c2ccccc2)CC1)Nc1ccc([N+](=O)[O-])cc1	tim10-1 inh 47 | tim10-1 conf 32
CCCCCC(=O)Nc1ccc(-c2csc(C)n2)cc1	none
O=C(NC1CCCCC1)C(c1ccncc1)N(Cc1ccc(F)cc1)C(=O)c1ccccn1 (centres undefined)	none
Cc1cccc(C(=O)CC(=O)c2cc(Cl)ccc2O)c1	tim10-1 inh 47 | tim10-1 conf 63
COc1ccc(S(=O)(=O)N2CCN(Cc3ccccc3)CC2)cc1	tim10-1 inh 48 | tim10-1 conf inactive
CN(C)S(=O)(=O)c1ccc2nc(NC(=O)c3cccs3)sc2c1	none
O=C(O)c1ccc(Cl)c2c1C1C=CCC1C(c1ccccn1)N2 (centres undefined)	tim10-1 inh 43 (no result: V-ATPase pHluor) | tim10-1 conf inactive
Cc1ccccc1N=C1NN=C(c2ccccc2F)CS1	tim10-1 inh 42 | tim10-1 conf inactive
O=S(=O)(c1ccccc1)N1CCC(=NO)CC1	none
Cn1c(NCCCO)nc2c(c1=O)C1(CCCCC1)Cc1ccccc1-2	tim10-1 inh 54 | tim10-1 conf 38
Cc1ccc(SC2=C(Sc3ccc(C)cc3)C(=O)c3ccccc3C2=O)cc1	tim10-1 inh 43 | tim10-1 conf inactive
O=C(Nc1cccc2cccnc12)c1ccccc1Cl	none (no result: NALP1 inh)
NS(=O)(=O)c1ccc(CCNC(=O)c2ccc(-c3ccccc3)cc2)cc1	none
CCOc1ccc(NCC(=O)Nc2ccc(Cl)cc2C)cc1	tim10-1 inh 45 | tim10-1 conf inactive
COc1c(Br)cc([N+](=O)[O-])c(OC)c1C(=O)NC(=O)Nc1nc(C)cc(C)n1	none
Cc1ccc(Cn2ccnc2C(=O)Nc2ccccc2)cc1	none
COc1ccc(/C=C/C(=O)c2ccc(O)cc2)cc1CN1CCOCC1	none
COc1ccc(S(=O)(=O)n2nc(OC(=O)c3ccco3)cc2N)cc1	tim10-1 inh 41.1 | tim10-1 conf inactive
CN1C(=O)C(O)(CC(=O)/C=C\c2ccc3c(c2)OCO3)c2ccccc21 (centres undefined)	tim10-1 inh 42 | tim10-1 conf inactive

Source: PubChem BioAssay
